{"source": "PubChem BioAssay AID434961", "about": "(Broad Institute, 2010)", "note": "Out of some 7,700 compounds screened, about 15 (0.2%) were called active. Inconclusive results (about 6%) are left out. Shown is part of a subset that was picked to be rich in actives. A number with no mark means an inactive call.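 Rule for the calls: active = more than half of replicate wells with inhibition above about 18% (limit read from the data, passing the limit was not always enough); inconclusive = exactly half of replicate wells above that limit; inactive = fewer than half of replicates above it.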"}
{"target": "Regulator of chromosome condensation (Homo sapiens) + GTP-binding nuclear protein Ran (Homo sapiens) + Importin subunit beta-1 (Homo sapiens) (UniProt P18754+P62826+Q14974)", "experiment": "inhibitors of Ran–importin-beta complex formation, primary screen, biochemical, CFP-Ran/YFP-importin-beta FRET, RCC1, cell-free (AID 434961);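 note: 0% = DMSO wells and 100% inhibition = RanGDP control wells on each plate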", "conditions": "stronger effect = higher value, concentration not given here"}
{"smiles": "C[C@H]1CN([C@@H](C)CO)C(=O)Cc2cc(NC(=O)C3CC3)ccc2O[C@@H]1CN(C)C(=O)Nc1ccccc1", "inhibition": "-14.8%"}
{"smiles": "Cc1noc(C)c1S(=O)(=O)Nc1cccc2c1O[C@H](CN(C)Cc1ccc3c(c1)OCO3)[C@H](C)CN([C@H](C)CO)C2=O", "inhibition": "-8.22%"}
{"smiles": "C[C@H](CO)N1C[C@H](C)[C@H](CN(C)C(=O)OCc2ccccc2)OCc2cn(nn2)CCCC1=O", "inhibition": "1.83%"}
{"smiles": "C[C@@H]1CN([C@@H](C)CO)C(=O)c2cc(NS(C)(=O)=O)ccc2O[C@@H](C)CCCCO[C@@H]1CN(C)C(=O)Cc1ccccc1", "inhibition": "-3.41%"}
{"smiles": "C[C@@H]1CCCCO[C@@H](CN(C)S(=O)(=O)c2ccccc2)[C@@H](C)CN([C@@H](C)CO)C(=O)c2cc(NS(C)(=O)=O)ccc2O1", "inhibition": "1.15%"}
{"smiles": "C[C@H]1CN([C@@H](C)CO)C(=O)Cc2cc(NC(=O)C3CC3)ccc2O[C@H]1CN(C)Cc1ccc(Cl)c(Cl)c1", "inhibition": "7.64%"}
{"smiles": "C[C@H]1CN([C@@H](C)CO)C(=O)Cc2cc(NC(=O)Cc3cn(C)c4ccccc34)ccc2O[C@@H]1CN(C)C(=O)Nc1ccccc1", "inhibition": "0.0312%"}
{"smiles": "C[C@@H]1CCCCO[C@@H](CN(C)Cc2ccncc2)[C@H](C)CN([C@@H](C)CO)C(=O)c2cc(NC(=O)c3ccncc3)ccc2O1", "inhibition": "5.19%"}
{"smiles": "C[C@H](CO)N1C[C@H](C)[C@H](CN(C)Cc2ccc(Cl)c(Cl)c2)Oc2c(NS(=O)(=O)c3cn(C)cn3)cccc2C1=O", "inhibition": "-0.00607%"}
{"smiles": "C[C@H](CO)N1C[C@H](C)[C@H](CN(C)C(=O)Nc2ccccc2)Oc2c(NC(=O)c3ccc(-c4nccs4)cc3)cccc2C1=O", "inhibition": "-2.67%"}
{"smiles": "Cc1noc(C)c1NC(=O)Nc1ccc2c(c1)C(=O)N([C@H](C)CO)C[C@H](C)[C@H](CN(C)C(=O)Nc1c(C)noc1C)OCCCC[C@H](C)O2", "inhibition": "-1.94%"}
{"smiles": "C[C@@H]1CN([C@@H](C)CO)C(=O)Cc2cc(NC(=O)Nc3ccc(C(F)(F)F)cc3)ccc2O[C@@H]1CN(C)C(=O)NC1CCCCC1", "inhibition": "1.62%"}
{"smiles": "C[C@H](CO)N1C[C@H](C)[C@@H](CN(C)C(=O)Nc2ccc3c(c2)OCO3)Oc2ccc(N(C)C)cc2C1=O", "inhibition": "-2.04%"}
{"smiles": "C[C@H](CO)N1C[C@H](C)[C@H](CN(C)C)Oc2c(NC(=O)Nc3ccc(C(F)(F)F)cc3)cccc2C1=O", "inhibition": "-2.27%"}
{"smiles": "C[C@@H]1CN([C@H](C)CO)C(=O)c2cc(NS(=O)(=O)c3cn(C)cn3)ccc2O[C@@H](C)CCCCO[C@@H]1CN(C)C", "inhibition": "-0.00982%"}
{"smiles": "C[C@H](CO)N1C[C@H](C)[C@@H](CN(C)S(=O)(=O)c2cccs2)Oc2ccc(NC(=O)Cc3ccccc3)cc2CC1=O", "inhibition": "19.8% (active)"}
{"smiles": "CC(C)NC(=O)N(C)C[C@H]1Oc2ccc(N(C)C)cc2CC(=O)N([C@H](C)CO)C[C@@H]1C", "inhibition": "0.831%"}
{"smiles": "Cc1ccc(S(=O)(=O)Nc2ccc3c(c2)CC(=O)N([C@H](C)CO)C[C@H](C)[C@@H](CN(C)Cc2ccncc2)O3)cc1", "inhibition": "0.0587%"}
{"smiles": "C[C@@H]1CN([C@H](C)CO)C(=O)c2cccc(NS(=O)(=O)c3cn(C)cn3)c2O[C@H]1CN(C)C", "inhibition": "-0.231%"}
{"smiles": "COc1ccc(NC(=O)N(C)C[C@@H]2Oc3ncc(C#Cc4ccccc4)cc3C(=O)N([C@H](C)CO)C[C@@H]2C)cc1", "inhibition": "2.4%"}
{"smiles": "C[C@@H]1CN([C@@H](C)CO)C(=O)c2cc(NC(=O)c3ccncc3)ccc2O[C@H]1CN(C)C(=O)Nc1ccccc1", "inhibition": "4.49%"}
{"smiles": "C[C@@H]1CCCCO[C@@H](CN(C)Cc2ccncc2)[C@H](C)CN([C@@H](C)CO)C(=O)c2cc(NS(C)(=O)=O)ccc2O1", "inhibition": "-2.5%"}
{"smiles": "COc1ccc(S(=O)(=O)N(C)C[C@@H]2Oc3ccc(NS(=O)(=O)c4ccc(Cl)cc4)cc3C(=O)N([C@H](C)CO)C[C@@H]2C)cc1", "inhibition": "1.93%"}
{"smiles": "Cc1noc(C)c1NC(=O)N(C)C[C@@H]1Oc2ccc(N(C)C)cc2CC(=O)N([C@H](C)CO)C[C@H]1C", "inhibition": "24.7% (active)"}
{"smiles": "C[C@@H]1CCCCO[C@@H](CN(C)C(=O)CCC(F)(F)F)[C@H](C)CN([C@@H](C)CO)C(=O)c2cc(NS(=O)(=O)c3ccccc3)ccc2O1", "inhibition": "-3.22%"}
{"smiles": "Cc1noc(C)c1NC(=O)Nc1ccc2c(c1)C(=O)N([C@H](C)CO)C[C@H](C)[C@@H](CN(C)C(=O)Nc1c(C)noc1C)OCCCC[C@@H](C)O2", "inhibition": "0.0737%"}
{"smiles": "Cc1noc(C)c1S(=O)(=O)Nc1ccc2c(c1)CC(=O)N([C@H](C)CO)C[C@@H](C)[C@@H](CN(C)C(=O)NC(C)C)O2", "inhibition": "-4.94%"}
{"smiles": "CC(C)NC(=O)N(C)C[C@H]1Oc2ccc(NC(=O)CCC(F)(F)F)cc2C(=O)N([C@H](C)CO)C[C@@H]1C", "inhibition": "-4.13%"}
{"smiles": "C[C@@H]1CN([C@H](C)CO)C(=O)Cc2cc(NC(=O)Nc3ccccc3)ccc2O[C@@H]1CN(C)C(=O)Nc1ccc(C(F)(F)F)cc1", "inhibition": "-1.14%"}
{"smiles": "C[C@H](CO)N1C[C@H](C)[C@@H](CN(C)Cc2ccc(C(=O)O)cc2)Oc2ccc(NC(=O)NC3CCCCC3)cc2C1=O", "inhibition": "-0.0517%"}
{"smiles": "C[C@H](CO)N1C[C@H](C)[C@H](CN(C)C(=O)c2ccncc2)OCCCC[C@H](C)Oc2ccc(NS(=O)(=O)c3ccccc3)cc2C1=O", "inhibition": "-1.72%"}
{"smiles": "CC(C)NC(=O)N(C)C[C@@H]1Oc2c(NC(=O)C3CCOCC3)cccc2C(=O)N([C@H](C)CO)C[C@H]1C", "inhibition": "-0.0599%"}
{"smiles": "CC(C)NC(=O)N(C)C[C@@H]1Oc2c(NS(=O)(=O)c3ccccc3)cccc2C(=O)N([C@H](C)CO)C[C@H]1C", "inhibition": "4.93%"}
{"smiles": "C[C@@H]1CCCCO[C@@H](CN(C)S(=O)(=O)c2ccc(F)cc2)[C@@H](C)CN([C@@H](C)CO)C(=O)c2cc(NC(=O)C3CCCCC3)ccc2O1", "inhibition": "2.57%"}
{"smiles": "C[C@@H]1CN([C@H](C)CO)C(=O)Cc2cc(NC(=O)C3CC3)ccc2O[C@H]1CN(C)C", "inhibition": "-6.15%"}
